{"source": "PubChem BioAssay (Tox21)", "note": "Results filed as inconclusive are left out. Calls of active or inactive are those of the source. The call rests on the fitted dose curve; in most records, active means well fitted cell-killing curve with a large enough effect in the repeat runs; inconclusive means weak or mixed curves, or effect the other way; inactive means no such curve, though single readings can be large or run the other way. On the % scale 0 is the no-effect control and ±100 the full control effect; potency means the concentration at half of the fitted maximal effect.", "data": [{"assay": "qHTS assay to identify small molecule antagonists of the glucocorticoid receptor (GR) signaling pathway - cell viability counter screen (AID 720693); further: nearly all actives have a fitted effect of over 55% in size", "settings": "GR-bla HeLa viability, CellTiter-Glo luminescence, 18 h, with 5 nM dexamethasone present; series mostly up to 58.5 µM; viability change, negative = cytotoxic: at the top concentration", "excerpt": "National Center for Advancing Translational Sciences [NCATS]\nNIH Chemical Genomics Center [NCGC]\nU.S. Environmental Protection Agency [EPA]\nNational Institutes of Environmental Health Sciences [NIEHS]\nNational Toxicology Program [NTP]\nU.S. Food and Drug Administration [FDA]\nThe Glucocorticoid receptor (GR) is one of the members of the nuclear receptor family of ligand-dependent transcription factors. GR plays a critical role in carbohydrate, protein and lipid metabolisms and programmed cell death. CellSensor GR-bla HeLa cell line (Invitrogen) contains a beta-lactamase reporter gene under the control of the glucocorticoid response element stably integrated into HeLa cells, a cervical cancer cell line that expresses glucocorticoid receptor. The activation of the reporter gene under culture conditions can be detected by fluorescence intensity. This cell line has been used to screen the Tox21 10K compound library and to identify the compounds that inhibit the GR signaling. The cytotoxicity of the Tox21 compound library against the GR-bla HeLa cell line was tested in parallel by measuring the cell viability using CellTiter-Glo assay in the same wells.\nTox21 Assay Protocol Summary:\nThe GR-bla HeLa cells were dispensed at 1500 cells/5 ul/well in 1536-well black wall/clear bottom plates using a Multidrop Combi (ThermoFisher Scientific, Waltham, MA) dispenser. After the assay plates were incubated at a 37 C/5% CO2 incubator for 4 hours, 23 nL of compounds dissolved in DMSO, positive controls or DMSO only was transferred to the assay plate by a pintool station (Kalypsys, San Diego, CA), followed by addition of 1 uL of dexamethasone (5 nM, final concentration in the well). The plates were incubated at 37 C for 18 hours. After 1 uL of LiveBLAzerTM B/G FRET substrate was added using a Flying Reagent Dispenser (Aurora Discovery, San Diego, CA), the plates were incubated at room temperature (RT) for 2 hours, and fluorescence intensity was measured by an Envision plate reader (PerkinElmer, Shelton, CT). After measurement of bla assay, 3 ul CellTiter-Glo (Promega, Madison, WI) was added to measure the cytotoxicity and the plates were then incubated at RT for 30 min. The luminescence was measured using a ViewLux (Perkin Elmer) plate reader.", "values": [{"smiles": "C=CCOC(=O)C(C)(C)OC(=O)c1cc(-n2c(=O)cc(C(F)(F)F)n(C)c2=O)ccc1Cl", "viability change, negative = cytotoxic": "5.33% (inactive)"}, {"smiles": "OC[P+](CO)(CO)CO", "Potency": "inactive"}, {"smiles": "CCC(C)(C)O", "viability change, negative = cytotoxic": "-2.74% (inactive)"}, {"smiles": "O=C(Cl)OCCOCCOC(=O)Cl", "viability change, negative = cytotoxic": "0.81% (inactive)"}, {"smiles": "c1ccc2sc(SNC3CCCCC3)nc2c1", "Potency": "inactive"}, {"smiles": "CCCCC(CC)COC(=O)c1c(Br)c(Br)c(Br)c(Br)c1C(=O)OCC(CC)CCCC", "note": "(stereo not given)", "viability change, negative = cytotoxic": "21.8% (inactive)"}, {"smiles": "OCC1CO1", "note": "(stereo not given)", "Potency": "inactive"}, {"smiles": "C[Si](Cn1cncn1)(c1ccc(F)cc1)c1ccc(F)cc1", "Potency": "inactive"}, {"smiles": "CC(C)(c1ccccc1)c1cc(-n2nc3ccccc3n2)c(O)c(C(C)(C)c2ccccc2)c1", "viability change, negative = cytotoxic": "-0.451% (inactive)"}, {"smiles": "O=C(CCl)CCl", "viability change, negative = cytotoxic": "7.4% (inactive)"}, {"smiles": "OCCCl", "viability change, negative = cytotoxic": "-0.765% (inactive)"}, {"smiles": "CN[C@@H](C)[C@H](O)c1ccccc1", "viability change, negative = cytotoxic": "-1.12% (inactive)"}, {"smiles": "O=CC=O", "Potency": "inactive"}, {"smiles": "CCc1ccccc1N", "viability change, negative = cytotoxic": "-10.4% (inactive)"}, {"smiles": "c1ccc2c(c1)-c1cccc3cccc-2c13", "Potency": "inactive"}, {"smiles": "C=CC(=O)NC(C)(C)CC(C)=O", "viability change, negative = cytotoxic": "-0.272% (inactive)"}, {"smiles": "C=CCc1ccc(OC(=O)Cc2ccccc2)c(OC)c1", "viability change, negative = cytotoxic": "14.8% (inactive)"}, {"smiles": "CC(Oc1cccc(Cl)c1)C(=O)O", "note": "(stereo not given)", "viability change, negative = cytotoxic": "2.9% (inactive)"}, {"smiles": "CC(Cl)C(=O)O", "note": "(stereo not given)", "viability change, negative = cytotoxic": "-0.695% [at 78.9 µM] (inactive)"}, {"smiles": "COC1=CC(=O)O[C@@H](/C=C/c2ccc3c(c2)OCO3)C1", "viability change, negative = cytotoxic": "-4.79% (inactive)"}, {"smiles": "COc1ccc2c(c1OC)C(=O)O[C@H]2[C@@H]1c2cc3c(cc2CCN1C)OCO3", "viability change, negative = cytotoxic": "8.18% (inactive)"}, {"smiles": "CC1(C)CC(=O)CC(C)(C)N1[O]", "viability change, negative = cytotoxic": "6.29% (inactive)"}, {"smiles": "CC[N+]1(C)CCCC(OC(=O)C(O)(c2ccccc2)c2ccccc2)C1", "note": "(stereo not given)", "viability change, negative = cytotoxic": "4.45% (inactive)"}, {"smiles": "COP(=O)(OC)OC(Br)C(Cl)(Cl)Br", "note": "(stereo not given)", "viability change, negative = cytotoxic": "-21.3% (inactive)"}, {"smiles": "CON(C)C(=O)Nc1ccc(Cl)cc1", "viability change, negative = cytotoxic": "20.8% (inactive)"}, {"smiles": "O=S(=O)(Cl)Cl", "viability change, negative = cytotoxic": "16.2% (inactive)"}, {"smiles": "CCCSP(=S)(OCC)Oc1ccc(SC)cc1", "note": "(stereo not given)", "viability change, negative = cytotoxic": "-5.16% (inactive)"}, {"smiles": "C[N+](C)(C)CC1CO1", "note": "(stereo not given)", "viability change, negative = cytotoxic": "-2.22% (inactive)"}, {"smiles": "SCc1ccccc1", "viability change, negative = cytotoxic": "-0.187% [at 78.9 µM] (inactive)"}, {"smiles": "Oc1cccc(Cl)c1", "viability change, negative = cytotoxic": "-3.13% (inactive)"}, {"smiles": "C[N+]1(CCF)[C@@H]2CC[C@H]1CC(OC(=O)C(O)(c1ccccc1)c1ccccc1)C2", "note": "(stereo not given in full)", "viability change, negative = cytotoxic": "1.83% (inactive)"}, {"smiles": "N#CC(C#N)=C(C#N)C#N", "viability change, negative = cytotoxic": "5.78% [at 78.9 µM] (inactive)"}, {"smiles": "COc1cc(C[C@@H](C)N)c(OC)cc1Br", "viability change, negative = cytotoxic": "-6.75% [at 78.9 µM] (inactive)"}, {"smiles": "O=S(=O)(c1ccccc1)c1ccccc1", "viability change, negative = cytotoxic": "-3.47% (inactive)"}, {"smiles": "CCCCCCCCCCCCN=C(N)N", "viability change, negative = cytotoxic": "-13.6% [at 3.15 µM] (inactive)"}, {"smiles": "CCCN(CCC)C(=O)Cc1c(-c2ccc(Cl)cc2)nc2ccc(Cl)cn12", "viability change, negative = cytotoxic": "0.155% (inactive)"}, {"smiles": "NNCCO", "viability change, negative = cytotoxic": "-8.72% (inactive)"}, {"smiles": "C=C(Cl)Cl", "viability change, negative = cytotoxic": "-5.36% [at 78.9 µM] (inactive)"}, {"smiles": "CCCCCCCCCCCC[N+](C)(C)CCOc1ccccc1", "Potency": "17.4 µM (active)"}, {"smiles": "CCOC(=O)NC(O)C(Cl)(Cl)Cl", "note": "(stereo not given)", "viability change, negative = cytotoxic": "17.6% (inactive)"}]}]}
